Sfp inh – qHTS Assay for Inhibitors of Bacillus subtilis Sfp phosphopantetheinyl transferase (PPTase); Biochemical Sfp PPTase activity, qHTS; AID 1490, 2009; 4'-phosphopantetheinyl transferase ffp (Bacillus subtilis), Q9F4F7; hit rate 3.5% among 310,000; Potency, µM, inactives show largest response in the series, negative = inhibition, most hits filed as inhibitors;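 note: the enzyme is Sfp with the accession as filed and its product quenches rhodamine fluorescence; 0% = enzyme reaction without inhibitor and -100% = no enzyme wells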
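With Hepes-Na pH 7.6 buffer containing 10 mM MgCl2, Sfp (15 nM) modified BHQ-2-YbbR (12.5 uM) using rhodamine-CoA (5 uM). Two reads 30 minutes apart at 525/598 nm yielded each well's rate.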
BAZ2B inh – qHTS Assay for Inhibitors of BAZ2B; Bromodomain adjacent to zinc finger domain protein 2B (Homo sapiens), Q9UIF8; AlphaScreen BAZ2B-H3K14Ac peptide displacement; Potency, µM (titrated, usually from 114 µM), for the others: top-dose activity change, negative = inhibition, usual class: inhibitors; hit rate 4.4% among 360,000; AID 504333, 2011; note: % is set by controls: 0 for no effect and ±100 for the full control effect; nearly all actives have a fitted effect of over 60% in size
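BAZ2B 50 nM plus b-H3(5-23)K14Ac 50 nM, PBS pH 7.4/0.01% Tween-20, 30 min RT; compound added (max 110 uM), 30 min RT; streptavidin donor/Ni-chelate acceptor beads 10 ug/mL final, 20 min dark; AlphaScreen read.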
HP1b chromo inh – HTS for Inhibitors of HP1-beta Chromodomain Interactions with Methylated Histone Tails | hit rate 0.56% among 390,000 | Potency, µM (titrated, usually from 114 µM), inactives show at the top dose activity change, negative = inhibition, hits mostly inhibitors | AlphaScreen HP1-beta / biotin-H3K9me3 peptide binding | Chromobox protein homolog 1 (Homo sapiens), P83916; note: nearly all actives have a fitted effect of over 70% in size
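HP1-beta protein (50 nM final) preincubated 30 min at room temperature with biotinylated H3(1-18)K9me3 peptide (50 nM) in PBS pH 7.4, 0.01% Tween-20, then compound added for 30 min. AlphaScreen streptavidin donor/nickel chelate acceptor beads (10 ug/mL final), 30 min dark, luminescence read.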
PLK1 PBD inh – qHTS for Inhibitors of PLK1-PDB (polo-like kinase 1 - polo-box domain): Primary Screen; Serine/threonine-protein kinase PLK1 (Homo sapiens), P53350; Plk1 PBD binding of FITC phosphopeptide, fluorescence polarization; Potency, µM, inactives show max response, negative = inhibition, most hits filed as inhibitors; hit rate 2.8% among 360,000; AID 720504, 2013; note: series mostly up to about 57 µM; % is set by controls: 0 for no effect and ±100 for the full control effect; nearly all actives have a fitted effect of over 65% in size
JMJD2A Tudor inh – qHTS Assay for Inhibitors of JMJD2A-Tudor Domain; AlphaScreen JMJD2A-Tudor / H3K4me3 peptide binding; Potency, µM (doses to about 114 µM), for the others: top-dose activity change, negative = inhibition, actives largely listed as inhibitors; hit rate 4.4% among 390,000; AID 504339, 2011; note: % is set by controls: 0 for no effect and ±100 for the full control effect; nearly all actives have a fitted effect of over 50% in size
G9a inh – qHTS Assay for Inhibitors of Histone Lysine Methyltransferase G9a; Histone-lysine N-methyltransferase EHMT2 (Homo sapiens), Q96KQ7; G9a H3K9 monomethylation, AlphaScreen, 2 h; Potency, µM (highest dose often 102 µM), without a hit: at the highest dose activity, negative = inhibition, actives largely listed as inhibitors; hit rate 8.8% among 350,000; note: % is set by controls: 0 for no effect and ±100 for the full control effect; nearly all actives have a fitted effect of over 75% in size
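Readings reflect AlphaScreen signal from monomethyl-H3K9 antibody detection. HMT at 20 nM; substrate b-H3K9 500 nM; cofactor SAM 20 uM; 2 h RT reaction; compounds tested as titrations in qHTS with 15 min preincubation.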
The depositor's hits bear a star; [ ] = dose if it differs, or a comment. In the library only some 12% were active in any assay of this set; here they are far more common. Calls come from the whole dose curve; as a rule, active = well fitted curve in the direction sought with a large enough effect; inconclusive = small, poorly fitted or top-dose-only effect, or another doubt; inactive = no such curve, though single readings can be large; an effect the other way counts as inactive or inconclusive. Potency is the fitted concentration of half-maximal effect.

`Cc1ccc(/C=C/C(=O)c2ccc(O)cc2)cc1` gave Sfp inh 8.7%, BAZ2B inh -24.4%, HP1b chromo inh 14.0%, PLK1 PBD inh -12.0%, JMJD2A Tudor inh -19.0% and G9a inh 20.2%[59 µM].
For Cc1cnc(CNc2cc(-c3ccccc3Cl)ncn2)cn1 the results were Sfp inh -2.4% and G9a inh -30.4%[0.501 µM].
Screening S=c1[nH]nc(Cc2ccccc2)n1-c1ccccc1 returned Sfp inh -7.5%, BAZ2B inh 2.6%, HP1b chromo inh 23.2%, PLK1 PBD inh -9.6%, JMJD2A Tudor inh 3.98µM* and G9a inh 8.91µM*.
For COCCCn1c(-c2ccccc2Cl)n[nH]c1=S the results were Sfp inh 8.6%, BAZ2B inh -1.2%, HP1b chromo inh 22.5%, PLK1 PBD inh -0.6%, JMJD2A Tudor inh 7.94µM* and G9a inh 2.24µM*.
`CCC(C)NC(=O)c1sc2ncccc2c1-n1c(C)ccc1C` (centres undefined) gave BAZ2B inh -7.0%, HP1b chromo inh 1.5%[57 µM], JMJD2A Tudor inh -15.3% and G9a inh -4.8%[59 µM].
For CCOC(=O)c1ccc(NC(=S)N(CCN2CCCCCC2)Cc2ccco2)cc1 the results were Sfp inh -23.5%, BAZ2B inh -16.7%, HP1b chromo inh 6.7%, PLK1 PBD inh -14.8%, JMJD2A Tudor inh inconclusive and G9a inh 31.6µM*.
COc1ccc(S(=O)(=O)NC2CC2)cc1C(=O)N1CCOCC1 was read as Sfp inh 10.9%, BAZ2B inh -3.4%, HP1b chromo inh inconclusive, PLK1 PBD inh 7.52µM*, JMJD2A Tudor inh -27.8%[11.4 µM] and G9a inh -6.6%.
`O=Cc1cn(CC(=O)N2CCCCCC2)c2ccccc12` gave Sfp inh -1.6%, BAZ2B inh 0.8%, HP1b chromo inh 17.9%, PLK1 PBD inh -6.7%, JMJD2A Tudor inh -17.4% and G9a inh -23.2%.
N#C/C(=C/c1ccc(F)cc1)C(N)=S was read as Sfp inh 35.5µM*, BAZ2B inh -15.4%, HP1b chromo inh -3.7%, PLK1 PBD inh 29.9µM*, JMJD2A Tudor inh -8.1% and G9a inh 5.62µM*.
S=C(NCCCN1CCOCC1)N1CCN(c2cccc(Cl)c2)CC1 was read as Sfp inh inconclusive, BAZ2B inh -21.1%, HP1b chromo inh 9.2%, PLK1 PBD inh inconclusive, JMJD2A Tudor inh -33.1% and G9a inh 31.6µM*.
For Cc1cc(/C=N/n2c(COc3ccccc3)nc3ccccc3c2=O)c(O)c([N+](=O)[O-])c1 the results were Sfp inh -0.6%, BAZ2B inh 4.47µM*, HP1b chromo inh inconclusive, PLK1 PBD inh inconclusive, JMJD2A Tudor inh 12.6µM* and G9a inh -21.1%[59 µM].
`Cc1cc(OCC(=O)Nc2ccc(-c3nc4cc(Cl)ccc4o3)cc2)cc(C)c1Cl` gave BAZ2B inh -4.2%, HP1b chromo inh 13.8%, JMJD2A Tudor inh -10.1% and G9a inh -29.5%[59 µM].
For COc1ccc(/C=C/C(=O)c2cc3c(cc2N)OCO3)cc1 the results were Sfp inh inconclusive, BAZ2B inh 22.4µM*, HP1b chromo inh 39.8µM*, PLK1 PBD inh 3.3%, JMJD2A Tudor inh 28.2µM* and G9a inh 17.8µM*.
CC1CCN(c2oc(-c3ccccc3Cl)nc2C#N)CC1 was read as Sfp inh inconclusive, BAZ2B inh 10µM*, HP1b chromo inh inconclusive, PLK1 PBD inh -4.5%, JMJD2A Tudor inh inconclusive and G9a inh 10µM*.
`COc1ccc(Br)cc1/C=N/NC(=O)c1cc(Br)ccc1O` gave Sfp inh 5.4%, BAZ2B inh 56.2µM* and G9a inh 39.8µM*.
Screening Cc1ccc(Cl)cc1N1CCN(CCCNC(=O)c2ccc3nc(N4CCCCC4)sc3c2)CC1 returned BAZ2B inh 3.9%, HP1b chromo inh -8.9%, JMJD2A Tudor inh inconclusive and G9a inh -8.5%[59 µM].
